# Data: PubChem BioAssay (EPA / NIEHS)
# Active and inactive are the calls of the source. Rule for the calls: active = hit-call score of the fitted dose curve at least 0.9, where 1 is the maximum; inactive = score below 0.9.
# What was measured:
# [1] = CEETOX_H295R_PROG: CeeTox H295R High-throughput Steroidogenesis Assay for Progesterone (PROG) (AID 2283442); conditions: actives raise or lower the signal
# Outline: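 Adrenal H295R line, forskolin-stimulated (10 uM, 48 h) before dosing. 48 h exposure, 0.1% DMSO vehicle. Secreted progesterone by reverse-phase HPLC with ESI+ MS/MS quantification; DMSO-normalised bidirectional curve fit.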
# [2] = read-out: Tumor necrosis factor receptor superfamily member 6 (Homo sapiens) (UniProt P25445); experiment: LTEA_HepaRG_FAS: Life Technologies and Expression Analysis (LTEA) Assay for Fas cell surface death receptor (FAS) using HepaRG (AID 2283447); conditions: mRNA level, 48 h; actives raise or lower the signal
# Outline: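 FAS transcript level was measured by TaqMan qRT-PCR against three housekeeping genes after 48 h chemical exposure. Cells were HepaRG, 0.5% DMSO vehicle, with a top concentration of 100 uM and half-log dilutions over eight points, in duplicate.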
# [3] = read-out: Fatty acid synthase (Homo sapiens) (UniProt P49327); experiment: LTEA_HepaRG_FASN: Life Technologies and Expression Analysis (LTEA) Assay for Fatty Acid Synthase (FASN) using HepaRG (AID 2283448); conditions: mRNA level, 48 h; actives raise or lower the signal
# Outline: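 Differentiated human HepaRG cells were exposed for 48 h in serum-free induction medium to eight half-log concentrations up to 100 uM in 0.5% DMSO, in duplicate. FASN mRNA was quantified by TaqMan qRT-PCR, normalized to ACTB/GAPDH/POLR2A, and fitted bidirectionally against DMSO.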
# [4] = read-out: Cyclin D2 (CCND2), CCND2 (gene 894); experiment: LTEA_HepaRG_CCND2: Life Technologies and Expression Analysis (LTEA) Assay for Cyclin D2 (CCND2) using HepaRG (AID 2283449); conditions: mRNA level, 48 h; actives raise or lower the signal
# Outline: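 Read-out is CCND2 mRNA level measured by qRT-PCR in human HepaRG liver cells and normalised to three housekeeping genes. Chemicals were applied for 48 h at up to 100 uM, with gain or loss fitted relative to 0.5% DMSO.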
# [5] = read-out: Cyclin Dependent Kinase Inhibitor 1A (CDKN1A), CDKN1A (gene 1026); experiment: LTEA_HepaRG_CDKN1A: Life Technologies and Expression Analysis (LTEA) Assay for Cyclin Dependent Kinase Inhibitor 1A (CDKN1A) using HepaRG (AID 2283450); conditions: mRNA level, 48 h; actives raise or lower the signal
# Outline: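 Cryopreserved HepaRG cells were plated and cultured 48 h, then switched to serum-free induction medium. Chemicals (eight half-log concentrations, top 100 uM, 0.5% DMSO) were applied for 48 h. Lysates underwent qRT-PCR for CDKN1A with housekeeping normalization.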
# [6] = read-out: catalase (CAT), CAT (gene 847); experiment: LTEA_HepaRG_CAT: Life Technologies and Expression Analysis (LTEA) Assay for catalase (CAT) using HepaRG (AID 2283452); conditions: mRNA level, 48 h; actives raise or lower the signal;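 for AC50: TaqMan qRT-PCR signal normalized to ACTB GAPDH and POLR2A housekeeping genes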
# Outline: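 Expression of CAT was quantified by TaqMan qRT-PCR with ACTB/GAPDH/POLR2A normalization after 48 h chemical exposure of HepaRG. Eight-point half-log series, top 100 uM, in 0.5% DMSO; gain or loss fitted against vehicle.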
# [7] = read-out: flavin-containing dimethylaniline monooxygenases 3 (FMO3), FMO3 (gene 2328); experiment: LTEA_HepaRG_FMO3: Life Technologies and Expression Analysis (LTEA) Assay for flavin-containing dimethylaniline monooxygenases 3 (FMO3) using HepaRG (AID 2283453); conditions: mRNA level, 48 h; actives raise or lower the signal;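 for AC50: FMO3 transcript by TaqMan qRT-PCR normalized to ACTB GAPDH and POLR2A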
# Outline: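 HepaRG, 48 h exposure, 8-pt half-log series from 100 uM, 0.5% DMSO vehicle, duplicates; FMO3 transcript by Fluidigm TaqMan qRT-PCR, housekeeping-normalized; gain/loss fit vs DMSO.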
# [8] = read-out: Cytochrome P450 (CYP1A1), CYP1A1 (gene 1543); experiment: LTEA_HepaRG_CYP1A1: Life Technologies and Expression Analysis (LTEA) Assay for Cytochrome P450 (CYP1A1) using HepaRG (AID 2283454); conditions: mRNA level, 48 h; actives raise or lower the signal
# Outline: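 Induction of CYP1A1 mRNA in a human hepatic cell line was measured 48 h after dosing, with 1 mM phenobarbital as induction positive control and 0.5% DMSO vehicle as baseline for bidirectional curve fitting.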
# [9] = read-out: CFLAR gene, CFLAR (gene 8837); experiment: LTEA_HepaRG_CFLAR: Life Technologies and Expression Analysis (LTEA) Assay for CFLAR gene using HepaRG (AID 2283455); conditions: mRNA level, 48 h; actives raise or lower the signal
# Outline: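 HepaRG, 48 h exposure, 8-pt conc-response (100 uM top, half-log), 0.5% DMSO vehicle, duplicates. CFLAR expression by qRT-PCR; ACTB/GAPDH/POLR2A normalization; gain or loss fit vs DMSO baseline.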
# [10] = read-out: growth arrest and DNA damage 45 (GADD45A), GADD45A (gene 1647); experiment: LTEA_HepaRG_GADD45A: Life Technologies and Expression Analysis (LTEA) Assay for growth arrest and DNA damage 45 (GADD45A) using HepaRG (AID 2283458); conditions: mRNA level, 48 h; actives raise or lower the signal
# Outline: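 Differentiated HepaRG cells were exposed in duplicate for 48 h in serum-free induction medium to 8-point half-log concentrations up to 100 uM in 0.5% DMSO. GADD45A mRNA was measured by TaqMan qRT-PCR, normalized to ACTB, GAPDH and POLR2A, with bidirectional fitting versus DMSO.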
# [11] = read-out: Forkhead box O3 (FOXO3), FOXO3 (gene 2309); experiment: LTEA_HepaRG_FOXO3: Life Technologies and Expression Analysis (LTEA) Assay for Forkhead box O3 (FOXO3) using HepaRG (AID 2283459); conditions: mRNA level, 48 h; actives raise or lower the signal
# Outline: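 HepaRG, 48 h post-dose; 8 conc., half-log from 100 uM, 0.5% DMSO, duplicates; serum-free induction medium. Readout: FOXO3 mRNA, TaqMan qRT-PCR, housekeeping-normalized. Bidirectional curve fit vs DMSO baseline.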
# [12] = read-out: ABC Transporter (ABCB1), ABCB1 (gene 5243); experiment: LTEA_HepaRG_ABCB1: Life Technologies and Expression Analysis (LTEA) Assay for ABC Transporter (ABCB1) using HepaRG (AID 2283460); conditions: mRNA level, 48 h; actives raise or lower the signal
# Outline: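 Expression of ABCB1 was quantified by qRT-PCR against three housekeeping genes after human HepaRG cultures received test chemicals for 48 hours. Concentrations spanned eight half-log steps topping at 100 uM in 0.5% DMSO; gain or loss of signal was fitted relative to vehicle.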
# [13] = read-out: growth arrest and DNA damage 45 (GADD45B), GADD45B (gene 4616); experiment: LTEA_HepaRG_GADD45B: Life Technologies and Expression Analysis (LTEA) Assay for growth arrest and DNA damage 45 (GADD45B) using HepaRG (AID 2283461); conditions: mRNA level, 48 h; actives raise or lower the signal
# Outline: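 Values are bidirectional concentration-response fits against 0.5% DMSO controls. Underlying data: qRT-PCR mRNA levels in human HepaRG liver cells treated 48 h in serum-free induction medium, eight concentrations topping at 100 uM.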
# [14] = read-out: ABC Transporter (ABCC3), ABCC3 (gene 8714); experiment: LTEA_HepaRG_ABCC3: Life Technologies and Expression Analysis (LTEA) Assay for ABC Transporter (ABCC3) using HepaRG (AID 2283462); conditions: mRNA level, 48 h; actives raise or lower the signal
# Outline: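 Differentiated HepaRG liver cells receive test chemicals at eight concentrations (max 100 uM) for 48 h. Expression of ABCC3 is quantified by qRT-PCR against ACTB, GAPDH and POLR2A, and activity is fitted in both directions against the DMSO control.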
# [15] = read-out: ABC Transporter (ABCC2), ABCC2 (gene 1244); experiment: LTEA_HepaRG_ABCC2: Life Technologies and Expression Analysis (LTEA) Assay for ABC Transporter (ABCC2) using HepaRG (AID 2283464); conditions: mRNA level, 48 h; actives raise or lower the signal
# Outline: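 Gene expression of ABCC2 was determined by qRT-PCR in HepaRG cells exposed 48 h to chemicals (highest 100 uM, half-log dilutions). Activity was fitted in both directions relative to 0.5% DMSO vehicle.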
# [16] = read-out: Broad substrate specificity ATP-binding cassette transporter ABCG2 (Homo sapiens) (UniProt Q9UNQ0); experiment: LTEA_HepaRG_ABCG2: Life Technologies and Expression Analysis (LTEA) Assay for ABC Transporter (ABCG2) using HepaRG (AID 2283465); conditions: mRNA level, 48 h; actives raise or lower the signal
# Outline: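 Read-out is ABCG2 mRNA induction or loss quantified by qRT-PCR after 48 h chemical treatment of human HepaRG cells, normalized to three housekeeping genes. Concentrations reached 100 uM top in half-log steps; fitting was bidirectional against 0.5% DMSO.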
# [17] = read-out: Cyclin D1 (CCND1), CCND1 (gene 595); experiment: LTEA_HepaRG_CCND1: Life Technologies and Expression Analysis (LTEA) Assay for Cyclin D1 (CCND1) using HepaRG (AID 2283451); conditions: mRNA level, 48 h; actives raise or lower the signal
# Outline: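 Human liver HepaRG line; 48 h dosing, 8 conc. ≤100 uM, 0.5% DMSO; TaqMan qRT-PCR mRNA, 3 housekeeping genes; bidirectional curve fit vs DMSO.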
# [18] = read-out: Forkhead box O1 (FOXO1), FOXO1 (gene 2308); experiment: LTEA_HepaRG_FOXO1: Life Technologies and Expression Analysis (LTEA) Assay for Forkhead box O1 (FOXO1) using HepaRG (AID 2283456); conditions: mRNA level, 48 h; actives raise or lower the signal
# Outline: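 Readout is FOXO1 transcript level by multiplexed qRT-PCR against three housekeeping genes, curve-fitted in both directions relative to 0.5% DMSO vehicle. Human HepaRG cultures received chemicals for 48 h, up to 100 uM in half-log steps.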
# [19] = read-out: ABC Transporter (ABCB11), ABCB11 (gene 8647); experiment: LTEA_HepaRG_ABCB11: Life Technologies and Expression Analysis (LTEA) Assay for ABC Transporter (ABCB11) using HepaRG (AID 2283463); conditions: mRNA level, 48 h; actives raise or lower the signal
# Outline: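 ABCB11 transcript levels are read by Fluidigm TaqMan qRT-PCR after 48 h chemical treatment of human HepaRG cells. Concentrations span 100 uM downward in half-log steps with 0.5% DMSO; gain or loss is fitted against DMSO controls.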
# Sequence of Fatty acid synthase (Homo sapiens) (P49327 whole entry, looked up): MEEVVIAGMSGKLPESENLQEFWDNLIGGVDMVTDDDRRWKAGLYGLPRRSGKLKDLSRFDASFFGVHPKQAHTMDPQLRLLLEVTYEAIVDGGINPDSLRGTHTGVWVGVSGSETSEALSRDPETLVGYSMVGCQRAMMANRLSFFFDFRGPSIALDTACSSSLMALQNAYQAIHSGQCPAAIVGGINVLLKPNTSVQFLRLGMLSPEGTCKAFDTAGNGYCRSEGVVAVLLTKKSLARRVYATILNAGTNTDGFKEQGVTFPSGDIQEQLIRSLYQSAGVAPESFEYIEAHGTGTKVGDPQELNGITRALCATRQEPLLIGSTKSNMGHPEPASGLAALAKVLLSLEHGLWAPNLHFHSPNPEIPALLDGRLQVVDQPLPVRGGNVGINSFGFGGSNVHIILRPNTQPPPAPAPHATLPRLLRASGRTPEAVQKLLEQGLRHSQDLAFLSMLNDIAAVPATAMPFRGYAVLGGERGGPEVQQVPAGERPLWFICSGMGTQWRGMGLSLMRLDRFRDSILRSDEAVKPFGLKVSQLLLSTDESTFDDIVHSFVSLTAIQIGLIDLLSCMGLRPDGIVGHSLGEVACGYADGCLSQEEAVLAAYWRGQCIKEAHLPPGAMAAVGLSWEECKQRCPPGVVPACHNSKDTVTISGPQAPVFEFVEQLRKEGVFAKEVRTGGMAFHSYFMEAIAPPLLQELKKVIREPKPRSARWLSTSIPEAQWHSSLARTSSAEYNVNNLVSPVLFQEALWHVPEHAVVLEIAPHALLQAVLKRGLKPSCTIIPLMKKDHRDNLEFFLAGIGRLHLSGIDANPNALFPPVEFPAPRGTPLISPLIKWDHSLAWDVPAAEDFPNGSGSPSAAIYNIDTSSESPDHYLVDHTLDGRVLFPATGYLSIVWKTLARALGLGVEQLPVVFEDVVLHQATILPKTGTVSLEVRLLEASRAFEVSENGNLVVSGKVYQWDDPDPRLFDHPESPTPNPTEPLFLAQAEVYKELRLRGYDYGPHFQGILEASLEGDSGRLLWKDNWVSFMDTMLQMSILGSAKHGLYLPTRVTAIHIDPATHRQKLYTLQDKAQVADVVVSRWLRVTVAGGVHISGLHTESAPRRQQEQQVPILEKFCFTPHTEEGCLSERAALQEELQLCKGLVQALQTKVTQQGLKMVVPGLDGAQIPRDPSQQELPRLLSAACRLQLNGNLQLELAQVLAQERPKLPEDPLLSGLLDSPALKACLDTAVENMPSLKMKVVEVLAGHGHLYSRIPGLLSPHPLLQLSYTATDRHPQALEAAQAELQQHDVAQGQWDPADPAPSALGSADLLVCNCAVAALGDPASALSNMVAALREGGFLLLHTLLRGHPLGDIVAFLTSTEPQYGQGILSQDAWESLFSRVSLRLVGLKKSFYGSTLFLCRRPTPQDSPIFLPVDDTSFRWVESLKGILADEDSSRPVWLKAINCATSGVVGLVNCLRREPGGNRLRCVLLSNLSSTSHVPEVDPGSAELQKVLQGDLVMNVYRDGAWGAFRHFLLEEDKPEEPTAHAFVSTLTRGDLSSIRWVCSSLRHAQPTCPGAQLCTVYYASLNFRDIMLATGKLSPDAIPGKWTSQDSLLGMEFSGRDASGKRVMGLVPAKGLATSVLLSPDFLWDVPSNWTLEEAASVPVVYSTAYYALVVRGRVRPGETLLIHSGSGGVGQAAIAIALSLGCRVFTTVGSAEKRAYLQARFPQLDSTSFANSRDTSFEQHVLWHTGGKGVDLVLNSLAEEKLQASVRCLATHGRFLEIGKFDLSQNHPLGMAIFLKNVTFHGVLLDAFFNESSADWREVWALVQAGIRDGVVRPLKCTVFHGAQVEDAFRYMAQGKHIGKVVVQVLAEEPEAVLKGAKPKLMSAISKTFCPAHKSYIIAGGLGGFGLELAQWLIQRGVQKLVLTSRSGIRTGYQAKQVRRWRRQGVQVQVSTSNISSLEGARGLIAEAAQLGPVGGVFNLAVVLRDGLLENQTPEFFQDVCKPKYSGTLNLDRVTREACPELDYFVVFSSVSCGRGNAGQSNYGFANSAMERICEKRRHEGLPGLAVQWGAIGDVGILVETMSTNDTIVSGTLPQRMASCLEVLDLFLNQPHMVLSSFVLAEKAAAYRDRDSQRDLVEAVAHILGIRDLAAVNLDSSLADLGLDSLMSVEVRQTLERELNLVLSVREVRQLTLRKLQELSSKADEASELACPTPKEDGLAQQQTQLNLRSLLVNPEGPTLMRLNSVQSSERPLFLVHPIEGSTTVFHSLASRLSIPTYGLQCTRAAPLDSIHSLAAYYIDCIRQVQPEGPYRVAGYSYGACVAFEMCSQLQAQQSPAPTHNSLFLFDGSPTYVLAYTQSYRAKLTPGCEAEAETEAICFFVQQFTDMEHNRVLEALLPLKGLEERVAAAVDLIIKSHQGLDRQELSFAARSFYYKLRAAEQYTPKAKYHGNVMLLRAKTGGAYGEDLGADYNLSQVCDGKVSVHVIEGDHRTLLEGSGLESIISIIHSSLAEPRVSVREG
# Sequence of Broad substrate specificity ATP-binding cassette transporter ABCG2 (Homo sapiens) (Q9UNQ0 whole entry, looked up): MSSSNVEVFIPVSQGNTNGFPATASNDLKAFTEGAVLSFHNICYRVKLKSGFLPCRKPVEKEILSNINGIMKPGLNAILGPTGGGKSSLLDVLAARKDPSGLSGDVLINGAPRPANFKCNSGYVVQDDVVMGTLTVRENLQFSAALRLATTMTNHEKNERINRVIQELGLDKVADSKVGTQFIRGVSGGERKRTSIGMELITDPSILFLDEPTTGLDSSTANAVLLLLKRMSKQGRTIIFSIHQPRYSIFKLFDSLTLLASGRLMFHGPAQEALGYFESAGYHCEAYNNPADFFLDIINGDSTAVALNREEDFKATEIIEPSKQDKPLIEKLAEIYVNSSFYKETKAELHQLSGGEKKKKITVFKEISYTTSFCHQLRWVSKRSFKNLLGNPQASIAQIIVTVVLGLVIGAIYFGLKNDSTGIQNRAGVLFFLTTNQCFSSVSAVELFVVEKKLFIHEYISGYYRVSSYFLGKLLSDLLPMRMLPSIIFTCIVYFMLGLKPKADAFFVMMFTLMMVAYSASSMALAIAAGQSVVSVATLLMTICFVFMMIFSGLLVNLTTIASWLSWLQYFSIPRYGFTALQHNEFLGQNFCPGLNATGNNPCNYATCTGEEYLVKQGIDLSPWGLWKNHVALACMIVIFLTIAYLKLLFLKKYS
structure (smiles),measurement,setting,value
Oc1ccccc1O,outcome,[1],inactive
same,outcome,[2],inactive
same,outcome,[3],inactive
same,outcome,[4],inactive
same,outcome,[5],inactive
same,outcome,[6],inactive
same,outcome,[7],inactive
same,outcome,[8],inactive
same,outcome,[9],inactive
same,outcome,[10],inactive
same,outcome,[11],inactive
same,outcome,[12],inactive
same,outcome,[13],inactive
same,outcome,[14],inactive
same,outcome,[15],inactive
same,outcome,[16],inactive
CC(C)c1cccc(C(C)C)c1,outcome,[2],inactive
same,outcome,[3],inactive
same,outcome,[4],inactive
same,outcome,[5],inactive
same,outcome,[17],inactive
same,outcome,[6],inactive
same,outcome,[7],inactive
same,AC50,[8],66.1 µM (active)
same,outcome,[9],inactive
same,outcome,[18],inactive
same,outcome,[10],inactive
same,outcome,[11],inactive
same,outcome,[12],inactive
same,outcome,[13],inactive
same,outcome,[14],inactive
same,outcome,[15],inactive
CC(=O)O[C@]1(C(C)=O)CC[C@H]2[C@@H]3C=C(Cl)C4=CC(=O)[C@@H]5C[C@@H]5[C@]4(C)[C@H]3CC[C@@]21C,outcome,[1],inactive
same,outcome,[2],inactive
same,AC50,[3],50 µM (active)
same,AC50,[4],0.0078 µM (active)
same,outcome,[5],inactive
same,outcome,[17],inactive
same,AC50,[6],50 µM (active)
same,AC50,[7],36.1 µM (active)
same,outcome,[8],inactive
same,AC50,[9],50 µM (active)
same,AC50,[10],50 µM (active)
same,outcome,[11],inactive
same,outcome,[12],inactive
same,outcome,[13],inactive
same,outcome,[14],inactive
same,outcome,[19],inactive
same,AC50,[15],50 µM (active)
same,outcome,[16],inactive
CC(C)c1cccc(C(C)C)c1NC(=O)NS(=O)(=O)c1cc(C(C)(C)O)co1,outcome,[2],inactive
same,outcome,[3],inactive
same,outcome,[4],inactive
same,outcome,[5],inactive
same,outcome,[17],inactive
same,outcome,[6],inactive
same,outcome,[7],inactive
same,outcome,[8],inactive
same,outcome,[9],inactive
same,outcome,[18],inactive
same,outcome,[10],inactive
same,outcome,[11],inactive
same,AC50,[12],6.65 µM (active)
same,outcome,[13],inactive
same,outcome,[14],inactive
same,outcome,[19],inactive
same,AC50,[15],3.34 µM (active)
same,AC50,[16],12.6 µM (active)
CCCCCCC(CCCCCCCCCCC(=O)OCC(COC(C)=O)OC(C)=O)OC(C)=O (configuration not stated),outcome,[2],inactive
same,outcome,[3],inactive
same,outcome,[4],inactive
same,outcome,[5],inactive
same,outcome,[17],inactive
same,outcome,[6],inactive
same,outcome,[7],inactive
same,outcome,[8],inactive
same,outcome,[9],inactive
same,outcome,[18],inactive
same,outcome,[10],inactive
same,outcome,[11],inactive
same,outcome,[12],inactive
same,outcome,[13],inactive
same,outcome,[14],inactive
same,outcome,[19],inactive
same,outcome,[15],inactive
same,outcome,[16],inactive
Cc1cc(SC2=C(O)C[C@@](CCc3ccc(N)cc3)(C(C)C)OC2=O)c(C(C)(C)C)cc1CO,outcome,[2],inactive
same,outcome,[3],inactive
same,outcome,[4],inactive
same,outcome,[5],inactive
same,outcome,[17],inactive
same,outcome,[6],inactive
same,outcome,[7],inactive
same,AC50,[8],29.6 µM (active)
same,outcome,[9],inactive
same,outcome,[18],inactive
same,outcome,[10],inactive
same,outcome,[11],inactive
same,AC50,[12],2.44 µM (active)
same,outcome,[13],inactive
same,outcome,[14],inactive
same,AC50,[15],2.16 µM (active)
